Shown are actives, neighbours in structure and some others; about 5.2% of the full set was active somewhere.
Tau ThT inhib: inhibitors of human tau fibril formation, thioflavin T binding; Potency, µM (highest dose often 57.4 µM), for the others: top-dose activity, negative = inhibition, hits mostly inhibitors; 2.1% of 270,000 active; AID 1460; recombinant tau K18 P301L, heparin-induced fibrillization, ThT fluorescence; P10636; further: potency means the concentration at half of the fitted maximal effect; nearly all actives have a fitted effect of over 55% in size
Target sequence (P10636 561-689 P618L limits assumed): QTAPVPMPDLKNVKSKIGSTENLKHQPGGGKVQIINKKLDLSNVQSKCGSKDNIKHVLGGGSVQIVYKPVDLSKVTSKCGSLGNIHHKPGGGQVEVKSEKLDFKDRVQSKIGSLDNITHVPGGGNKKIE
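In this qHTS, human K18 P301L tau is incubated with compound and heparin for 6 hr at 37 C, and Thioflavin T fluorescence then reports fibril load.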
Coupling enz: coupling enzyme interference in Giardia aldolase counter-screen; coupling enzyme system counterscreen, AmpLite Red fluorescence; AID 2472; activity change, negative = inhibition, % at 58.2 µM, hits read low; 0.67% of 290,000 active; in the data active means activity change below about -30%
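Final compound at 57.5 uM, incubated 10 min at RT with coupling enzyme reagent (glyceraldehyde-3-phosphate), then 20 min with substrate and AmpLite Red detection. Fluorescence read at 525/598 nm; tests interference with the coupling assay, not aldolase inhibition.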
Sfp inh: blocks B. subtilis Sfp PPTase activity | 3.5% of 310,000 active | Q9F4F7 | Potency, µM, inactives show largest response in the series, negative = inhibition, usual class: inhibitors | AID 1490 | Biochemical Sfp PPTase activity, qHTS;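 further: the enzyme is Sfp with the accession as filed and its product quenches rhodamine fluorescence; potency means the concentration at half of the fitted maximal effect; 0% = enzyme reaction without inhibitor and -100% = no enzyme wells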
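Sfp 15 nM + cpd, 15 min RT; start w/ rhodamine-CoA 5 uM, BHQ-2-YbbR 12.5 uM (final); 50 mM Hepes pH 7.6, 10 mM MgCl2, 0.01% NP-40, 0.01% BSA; read 525/598 nm at 0 and 30 min.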
Tau fluor counter: counter-screen for tau fibril formation inhibitors; tau K18 P301L (four-repeat tau fragment) Alexa594 fluorescence, heparin fibrillization; Potency, µM (doses to about 57.7 µM), for inactives: at the highest dose activity change, negative = decrease; 0.93% of 280,000 active; AID 1463; further: potency means the concentration at half of the fitted maximal effect; nearly all actives have a fitted effect of over 55% in size
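Human K18 P301L tau (15 uM unlabeled plus 0.24 uM Alexa 594-labeled, final) in 100 mM sodium acetate pH 7 was mixed with compound and 20 uM heparin and incubated 6 hr at 37 C.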
Tau fibril FP: blocks human tau fibril formation measured by polarization; K18 P301L tau heparin fibrillization, Alexa594 FP, 6 h; Potency, µM (highest dose often 57.7 µM), for inactives: top-dose activity, negative = inhibition, usual class: inhibitors; 0.39% of 280,000 active; further: potency means the concentration at half of the fitted maximal effect; nearly all actives have a fitted effect of over 55% in size
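Steps: dispense K18 P301L tau (15 uM plus 0.24 uM Alexa 594 tracer, final) in pH 7 sodium acetate; add compound; add heparin (20 uM final); incubate 6 hr, 37 C; add ThT (30 uM final); after 1 hr ambient, read FP.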
Active calls of the source: *; u = inconclusive; x = no result shown; ! = a repeat was not active; [ ] = another dose, or the depositor's remark. Unless noted, the call rests on the fitted dose curve; in most records, active means well fitted curve in the direction sought with a large enough effect; inconclusive means small, poorly fitted or top-dose-only effect, or another doubt; inactive means no such curve, though single readings can be large; an effect the other way counts as inactive or inconclusive. Unless noted, on the % scale 0 is the no-effect control and ±100 the full control effect.

SMILES	Tau ThT inhib	Coupling enz	Sfp inh	Tau fluor counter	Tau fibril FP
CCOC(=O)C1=C(c2ccccc2)NC(N)=NC1c1ccc(OCc2ccc(C(=O)OC)cc2)cc1 (stereo not drawn)	u	0	79µM*	-25%	-5%
CCOC(=O)c1ccc(CN(Cc2ccc(F)cc2)S(=O)(=O)c2ccc(F)c(C(=O)Nc3ccccc3C(F)(F)F)c2)cc1	2%	x	x	-6%	-11%
O=C(O)c1ccccc1NC(=S)NC(=O)c1cccc2ccccc12	-3%	-4	50µM*	-4%	-8%
Cc1cc(C)nc(SCC(=O)NC2CCCC2)n1	-4%	1	12%	-7%	-4%
CCOC(=O)c1sc(=S)n(-c2ccccc2OC)c1N	2%	1	-63%	0%	-6%
NC(=NCCc1c[nH]c2ccccc12)NS(=O)(=O)c1ccc(F)cc1	0%	-2	4%	-8%	2%
CCc1nc2sc3ccccc3c(=O)c2c(=O)n1Cc1ccco1	u	2	40µM*	-7%	-7%
c1ccc(N2CCN(c3nc(-c4cccs4)nc4ccccc34)CC2)cc1	u	2	-19%	-16%	-5%
Cc1c(C(=O)N(C)C)sc2c1c(=O)n(-c1ccc(Cl)c(Cl)c1)c(=O)n2CC(=O)Nc1ccc(Br)cc1F	u	x	x	-8%	-8%
O=S(=O)(c1ccc(N2CCOCC2)c(Cl)c1)N1CCOCC1	x	0	13%	x	x
Cc1nc(N=Nc2cc(S(=O)(=O)O)c3cc([N+](=O)[O-])cc(S(=O)(=O)O)c3c2)c(COP(=O)(O)O)c(C=O)c1O	8.9µM*	0	40µM*!	14µM*[quencher]	20µM*
Nc1nc(Cl)nc2c1ncn2[C@@H]1O[C@H](CO)[C@H](O)C1F (stereo partly drawn)	x	x	11%	x	x
CC(=O)N1CCc2c(sc3c2c(=O)n(Cc2ccccc2)c(=O)n3Cc2ccccc2Cl)C1	u	x	x	-15%	1%
O=C(Cn1c(CSc2ccccc2)nc2ccccc21)Nc1ccccc1	-8%	0	-21%	-14%	-1%
Cc1ccc(NC(=O)Cn2c(CCC(=O)O)ccc2-c2cccs2)cc1Cl	u	9	40µM*	-17%	9%
O=c1[nH]nc(N/N=C/c2ccc(Cl)cc2Cl)c(=O)[nH]1	-5%	2	56µM*	1%	-1%
CCn1c2ccccc2c2cc(NC(=O)CSc3nnc(-c4cccc(OC)c4)n3N)ccc21	u	0	6%	16µM*[quencher]	2%
COc1cc(/C=C/c2ccc3cccc(OC)c3n2)c(O)c([N+](=O)[O-])c1	1µM*	2	1%	u	-12%
Cc1ccc(OCCOCCN2CCN(C)CC2)c([N+](=O)[O-])c1	-12%	2	79µM*	-11%	-9%
CC(C)CC(=O)NC(=S)Nc1sc2c(c1C(N)=O)CCC2	-6%	1	-11%	-10%	u
Cc1c(CN(C)C)c2c(n1C)C(=O)c1ccc(Br)cc1-2	u	-3	11%	-7%	7%
Cc1ccc(N=Nc2c(N)n(-c3ccccc3)[nH]c2=O)cc1	3.2µM*	0	10%	10µM*[quencher]	-2%
Cc1ccc(/C=C/c2onc(C)c2S(=O)(=O)N2CCC(C(=O)NCC(C)c3ccccc3)CC2)cc1 (stereo not drawn)	13%	x	x	2%	-6%
CCCCC(=O)OC1=C(C(=O)c2ccccc2)N(C)S(=O)(=O)c2ccccc21	14µM*	x	x	-23%	12%
C=CCn1c(SCC(=O)NCCOC)nc2scc(-c3ccco3)c2c1=O	22µM*	-1	10µM*	-17%	16µM*
COc1ccc(C(=O)/C=C/Nc2ccc([N+](=O)[O-])cc2C)cc1OC	1.6µM*	1	-29%	u	u
Cc1ccc(NC2c3ncccc3C(=O)N2c2ccccc2C)cc1C (stereo not drawn)	u	-13	45µM*	-6%	3%
COc1cc(-c2cc(C(=O)Nc3cccc(S(=O)(=O)N(C)C)c3)c3ccccc3n2)cc(OC)c1OC	x	-4	14%	x	x
CC[C@@H]1C(c2cccc(C)c2)=NN(c2ccc(Br)cc2)[C@H]1C(=O)N1CCOC1=O	u	-2	25%	8.9µM*[quencher]	-14%

Compound activity as filed in PubChem.
